Records with an inconclusive call do not appear. Calls of active or inactive are those of the source. The calls were made as follows, unless noted: active = hit-call score of the fitted dose curve at least 0.9, where 1 is the maximum; inconclusive = response in the unintended direction; inactive = score below 0.9.
How the values were obtained:
[1] = read-out: Glyceraldehyde-3-phosphate dehydrogenase (Homo sapiens) (UniProt P04406); experiment: CLD_GAPDH_24hr: CellzDirect (CLD) Gene Expression Assay for Baseline Control (Glyceraldehyde 3-phosphate dehydrogenase) at 24 hours (AID 2283692)
How it was run: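 GAPDH baseline-control readout: qNPA chemiluminescent mRNA signal in human primary hepatocytes harvested 24 h after daily dosing, normalised to 0.2% DMSO with positive fitting direction; cytotoxicity annotated by phase-contrast morphology.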

[2] = read-out: alkyl and aryl transferase (GSTA2), GSTA2 (gene 2939); experiment: CLD_GSTA2_24hr: CellzDirect (CLD) Gene Expression Assay for alkyl and aryl transferase (GSTA2) at 24 hours (AID 2283693)
How it was run: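 GSTA2 transcript levels were quantified by quantitative nuclease protection assay in primary human hepatocytes 24 h after daily dosing with fresh solutions at multiple concentrations; 0.2% DMSO vehicle as baseline, cytotoxicity flagged morphologically.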

[3] = read-out: Cytochrome P450 3A4 (Homo sapiens) (UniProt P08684); experiment: CLD_CYP3A4_48hr: CellzDirect (CLD) Gene Expression Assay for xenobiotic metabolism (CYP3A4) at 48 hours (AID 2283698)
How it was run: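 CYP3A4 induction read by qNPA chemiluminescence after 48 h, with fresh dosing solutions on consecutive days, in cultured human hepatocytes (two donors). Vehicle 0.2% DMSO as baseline; microscopy-based cytotoxicity annotated yes/no alongside data.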

[4] = read-out: Cytochrome P450 2B6 (Homo sapiens) (UniProt P20813); experiment: CLD_CYP2B6_48hr: CellzDirect (CLD) Gene Expression Assay for xenobiotic metabolism (CYP2B6) at 48 hours (AID 2283699);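 also: actives raise transcript level above DMSO so potency reflects induction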
How it was run: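 CYP2B6 transcript induction, read by quantitative nuclease protection (S1 digestion, chemiluminescent detection) 48 h after dosing, is fitted upward against 0.2% DMSO. Cultured human liver primary cells, two donor preparations, received fresh chemical daily over multiple concentrations.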

[5] = read-out: Cytochrome P450 2C9 (Homo sapiens) (UniProt P11712); experiment: CLD_CYP2C9_48hr: CellzDirect (CLD) Gene Expression Assay for xenobiotic metabolism (CYP2C9) at 48 hours (AID 2283701; active = hit-call score of the fitted dose curve at least 0.9, where 1 is the maximum; inactive = score below 0.9)
How it was run: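 mRNA level measured by quantitative nuclease protection (S1 digestion, chemiluminescent detection) in lysates of human primary hepatocytes exposed 48 h with daily re-dosing. Induction fitted positively versus 0.2% DMSO; morphology-based cytotoxicity flagged yes/no.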

[6] = read-out: xenobiotic metabolism (CYP1A2), CYP1A2 (gene 1544); experiment: CLD_CYP1A2_48hr: CellzDirect (CLD) Gene Expression Assay for xenobiotic metabolism (CYP1A2) at 48 hours (AID 2283703)
How it was run: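 Cytotoxicity was flagged yes/no from morphology, while CYP1A2 transcript induction was detected by qNPA chemiluminescence after a 48-hour exposure. Human primary hepatocyte cultures from separate donors received fresh dosing solutions daily over two days, with 0.2% DMSO as vehicle and baseline.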

[7] = read-out: alkyl and aryl transferase (GSTA2), GSTA2 (gene 2939); experiment: CLD_GSTA2_48hr: CellzDirect (CLD) Gene Expression Assay for alkyl and aryl transferase (GSTA2) at 48 hours (AID 2283708);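 also: active means mRNA induction above DMSO vehicle baseline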
How it was run: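 GSTA2 mRNA quantified by qNPA chemiluminescence in human primary hepatocyte lysates after 48 h of daily fresh chemical dosing. Increases fitted against 0.2% DMSO vehicle baseline; cytotoxicity from morphology annotated yes/no.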

[8] = read-out: glucuronosyltransferase (UGT1A1), UGT1A1 (gene 54658); experiment: CLD_UGT1A1_48hr: CellzDirect (CLD) Gene Expression Assay for glucuronosyltransferase (UGT1A1) at 48 hours (AID 2283709);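 also: actives increase expression relative to DMSO so potency refers to induction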
How it was run: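 Quantitative nuclease protection assay (chemiluminescent) for UGT1A1 mRNA at 48 h in human hepatocyte cultures from two donors, redosed daily with fresh solutions. Induction fitted relative to 0.2% DMSO; phase-contrast morphology annotated cytotoxicity.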

[9] = read-out: HMG-CoA synthase (HMGCS2), HMGCS2 (gene 3158); experiment: CLD_HMGCS2_48hr: CellzDirect (CLD) Gene Expression Assay for HMG-CoA synthase (HMGCS2) at 48 hours (AID 2283711)
How it was run: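 mRNA induction read by qNPA chemiluminescence, 48 h after dosing. Cultured primary human liver cells (two donor preparations) received fresh compound daily over two days against 0.2% DMSO vehicle; morphology-based cytotoxicity noted alongside.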

[10] = read-out: ABC Transporter (ABCB1), ABCB1 (gene 5243); experiment: CLD_ABCB1_48hr: CellzDirect (CLD) Gene Expression Assay for ABC Transporter (ABCB1) at 48 hours (AID 2283695);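 as to AC50: potency for induction meaning increase of mRNA over DMSO vehicle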
How it was run: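 ABCB1 mRNA was measured by quantitative nuclease protection assay (chemiluminescence) 48 h after dosing. Human hepatocyte cultures from two separate donors received fresh dosing solutions daily for two days, with 0.2% DMSO as vehicle. Positive-direction fit against DMSO.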

[11] = read-out: Cytochrome P450 2C19 (Homo sapiens) (UniProt P33261); experiment: CLD_CYP2C19_48hr: CellzDirect (CLD) Gene Expression Assay for xenobiotic metabolism (CYP2C19) at 48 hours (AID 2283700);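 also: fitted upward so actives raise CYP2C19 mRNA above the 0.2% DMSO vehicle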
How it was run: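 CYP2C19 mRNA induction read by chemiluminescent quantitative nuclease protection assay after 48 h, with fresh compound added daily for two days to cultured human liver hepatocytes. Activity fitted upward against 0.2% DMSO vehicle.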

[12] = CLD_ACTIN_48hr: CellzDirect (CLD) Gene Expression Assay for Baseline Control (Actin) at 48 hours (AID 2283702)
How it was run: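 Background-control actin mRNA read by qNPA chemiluminescence at 48 h. Human hepatocyte cultures from two donors received fresh multi-concentration chemical doses daily for two days; 0.2% DMSO served as vehicle baseline.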

[13] = read-out: xenobiotic metabolism (CYP1A1), CYP1A1 (gene 1543); experiment: CLD_CYP1A1_48hr: CellzDirect (CLD) Gene Expression Assay for xenobiotic metabolism (CYP1A1) at 48 hours (AID 2283705)
How it was run: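 CYP1A1 transcript measured by quantitative nuclease protection (chemiluminescent) 48 h after two daily treatments of human hepatocyte cultures, versus 0.2% DMSO. Morphology-based cytotoxicity flags accompany data; two donor preparations used.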

[14] = read-out: organic anion transporter (SLCO1B1), SLCO1B1 (gene 10599); experiment: CLD_SLCO1B1_48hr: CellzDirect (CLD) Gene Expression Assay for organic anion transporter (SLCO1B1) at 48 hours (AID 2283707)
How it was run: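 SLCO1B1 transcript quantified by qNPA with chemiluminescent readout after 48 h of once-daily chemical exposure. Cultured human primary hepatocytes came from two donors, with 0.2% DMSO vehicle; positive-direction fitting against DMSO, cytotoxicity flagged by morphology.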

[15] = read-out: sulfotransferase (SULT2A), SULT2A1 (gene 6822); experiment: CLD_SULT2A_24hr: CellzDirect (CLD) Gene Expression Assay for sulfotransferase (SULT2A) at 24 hours (AID 2283694)
How it was run: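 mRNA is measured by qNPA: probe hybridisation, S1 nuclease digestion, chemiluminescence, in lysates from human primary hepatocytes harvested 24 h after daily dosing. Vehicle was 0.2% DMSO. Phase-contrast microscopy flagged cytotoxicity (yes/no).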

[16] = read-out: sulfotransferase (SULT2A), SULT2A1 (gene 6822); experiment: CLD_SULT2A_48hr: CellzDirect (CLD) Gene Expression Assay for sulfotransferase (SULT2A) at 48 hours (AID 2283710);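 also: hits raise SULT2A1 transcript above the 0.2% DMSO vehicle baseline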
How it was run: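 SULT2A1 transcript measured by qNPA chemiluminescence in human primary hepatocyte cultures after 48 h, with fresh dosing solutions on two consecutive days; gain-of-signal fitting against 0.2% DMSO vehicle; cytotoxicity annotated from phase-contrast morphology.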

[17] = STM_H9_OrnithineISnorm_perc: Stemina devTOX quickPredict H9 human embryonic stem cell (hESC)-based Assay for Ornithine (ORN) Metabolite Biomarker, Normalized (AID 2283712; active = hit-call score of the fitted dose curve at least 0.9, where 1 is the maximum; inactive = score below 0.9;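 also: ornithine released into spent medium during last day measured by mass spectrometry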)
How it was run: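 UPLC-HRMS readout: endogenous ornithine EIC area / 13C-ORN internal standard, then % of 0.1% DMSO median. H9 hESCs (pluripotent), 72h exposure, re-dosed with fresh media q24h; last 24-h spent media, deproteinized in 40% acetonitrile.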

[18] = read-out: glucuronosyltransferase (UGT1A1), UGT1A1 (gene 54658); experiment: CLD_UGT1A1_24hr: CellzDirect (CLD) Gene Expression Assay for glucuronosyltransferase (UGT1A1) at 24 hours (AID 2283696)
How it was run: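 UGT1A1 transcript induction was measured by quantitative nuclease protection assay (chemiluminescence) in human hepatocyte cultures 24 h after daily fresh dosing, with 0.2% DMSO as vehicle and baseline.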

Measured: AC50

Cytochrome P450 3A4 (Homo sapiens), sequence (P08684 whole entry, looked up): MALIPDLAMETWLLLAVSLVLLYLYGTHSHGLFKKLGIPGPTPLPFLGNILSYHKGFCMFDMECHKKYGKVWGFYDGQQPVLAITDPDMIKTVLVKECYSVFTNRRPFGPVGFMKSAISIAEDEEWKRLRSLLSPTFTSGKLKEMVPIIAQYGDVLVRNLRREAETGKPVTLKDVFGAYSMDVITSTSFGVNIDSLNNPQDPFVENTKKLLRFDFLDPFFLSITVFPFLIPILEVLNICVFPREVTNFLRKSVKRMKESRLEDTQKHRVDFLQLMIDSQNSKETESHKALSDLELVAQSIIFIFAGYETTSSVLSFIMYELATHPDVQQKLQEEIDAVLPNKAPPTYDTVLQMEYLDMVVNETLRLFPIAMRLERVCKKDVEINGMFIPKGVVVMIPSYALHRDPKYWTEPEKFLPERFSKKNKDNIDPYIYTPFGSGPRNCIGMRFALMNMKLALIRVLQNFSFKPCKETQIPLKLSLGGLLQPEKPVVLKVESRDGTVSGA
Cytochrome P450 2C19 (Homo sapiens), sequence (P33261 whole entry, looked up): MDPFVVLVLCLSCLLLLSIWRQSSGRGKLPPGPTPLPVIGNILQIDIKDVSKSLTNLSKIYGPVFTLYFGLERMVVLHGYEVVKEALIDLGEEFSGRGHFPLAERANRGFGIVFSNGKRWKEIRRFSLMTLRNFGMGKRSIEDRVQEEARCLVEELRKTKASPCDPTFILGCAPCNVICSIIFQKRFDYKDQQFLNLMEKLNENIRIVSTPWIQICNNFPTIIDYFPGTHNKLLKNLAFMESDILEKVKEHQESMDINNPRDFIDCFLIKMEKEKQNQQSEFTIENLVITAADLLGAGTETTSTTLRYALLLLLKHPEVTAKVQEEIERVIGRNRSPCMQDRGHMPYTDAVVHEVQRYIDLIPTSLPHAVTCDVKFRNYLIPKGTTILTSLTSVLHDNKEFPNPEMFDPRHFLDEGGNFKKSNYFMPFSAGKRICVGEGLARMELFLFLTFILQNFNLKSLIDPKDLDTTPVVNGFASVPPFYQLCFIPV
Glyceraldehyde-3-phosphate dehydrogenase (Homo sapiens), sequence (P04406 whole entry, looked up): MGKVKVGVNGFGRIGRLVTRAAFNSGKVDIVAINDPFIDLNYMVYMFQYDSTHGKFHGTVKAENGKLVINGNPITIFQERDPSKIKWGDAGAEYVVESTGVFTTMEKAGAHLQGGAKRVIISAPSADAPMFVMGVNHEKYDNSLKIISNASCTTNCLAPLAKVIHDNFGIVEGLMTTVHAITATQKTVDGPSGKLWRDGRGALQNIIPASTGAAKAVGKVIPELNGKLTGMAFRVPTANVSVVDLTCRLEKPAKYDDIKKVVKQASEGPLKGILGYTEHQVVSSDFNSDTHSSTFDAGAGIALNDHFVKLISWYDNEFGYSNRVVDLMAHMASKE

CCOP(=O)(OCC)Oc1nc(Cl)c(Cl)cc1Cl
inactive: [1] | [2] | [3] | [5] | [7] | [8] | [9]
active: [4] 3.97 µM | [6] 4.58 µM

Clc1nc(Cl)nc(Nc2ccccc2Cl)n1
inactive: [1] | [2] | [10] | [3] | [4] | [11] | [12] | [6] | [13] | [14] | [7] | [8]

COc1cc(OC)nc(NC(=O)NS(=O)(=O)c2ncccc2OCC(F)(F)F)n1
active: [3] 20 µM
inactive: [15] | [10] | [4] | [11] | [5] | [12] | [6] | [13] | [14] | [8] | [16] | [9] | [17]

CNC(=O)N(C)c1nnc(C(C)(C)C)s1
inactive: [2] | [10] | [11] | [12] | [6] | [13] | [14] | [7] | [8] | [9]

Cc1c(COC(=O)[C@@H]2[C@H](/C=C(\Cl)C(F)(F)F)C2(C)C)cccc1-c1ccccc1
inactive: [2] | [10] | [5] | [6] | [14] | [7] | [8] | [9]
active: [18] 20 µM | [3] 4.01 µM | [4] 3.39 µM | [13] 20 µM

CCOP(=S)(OCC)Oc1nc(Cl)n(C(C)C)n1
inactive: [2] | [10] | [5] | [7] | [16] | [17]
active: [3] 2.52 µM | [4] 0.427 µM | [6] 5.78 µM | [13] 5.35 µM | [8] 1.9 µM

COC(=O)NC(=S)Nc1ccccc1NC(=S)NC(=O)OC
active: [3] 3.45 µM | [4] 20 µM | [6] 15.7 µM | [13] 3.32 µM
inactive: [10] | [18] | [5] | [12] | [14] | [7] | [8] | [9]

CCC(C)n1c(=O)[nH]c(C)c(Br)c1=O (stereo not drawn)
inactive: [3] | [8] | [17]
active: [4] 3.28 µM | [6] 11.8 µM | [13] 8.72 µM

CCCCC(O)(Cn1cncn1)c1ccc(Cl)cc1Cl (stereo not drawn)
inactive: [5] | [12] | [7] | [8]
active: [10] 31.9 µM | [3] 1.89 µM | [4] 0.63 µM | [6] 3.97 µM | [13] 20 µM | [17] 85.1 µM

CCNP(=S)(OC)O/C(C)=C/C(=O)OC(C)C (stereo not drawn)
active: [3] 0.654 µM | [4] 0.598 µM | [6] 1.99 µM | [13] 3.99 µM | [8] 1.04 µM | [17] 50 µM
inactive: [5]

CC1(C)CCC(=Cc2ccc(Cl)cc2)C1(O)Cn1cncn1 (stereo not drawn)
active: [4] 4.01 µM | [6] 1.66 µM | [13] 3.17 µM | [17] 78.2 µM
inactive: [10] | [5] | [8]

CC(C)NC(=O)N1CC(=O)N(c2cc(Cl)cc(Cl)c2)C1=O
inactive: [18] | [8]
active: [3] 13.5 µM | [4] 3.92 µM | [6] 4.68 µM | [13] 12.3 µM

CCOc1cc(C(C)(C)C)ccc1C1COC(c2c(F)cccc2F)=N1 (stereo not drawn)
active: [3] 1.9 µM | [4] 2.11 µM | [6] 20 µM | [13] 30.3 µM
inactive: [10] | [18] | [5] | [14] | [8]

CCN(CC)C(=O)C(C)Oc1cccc2ccccc12 (stereo not drawn)
active: [3] 3.72 µM | [4] 6.33 µM | [6] 5.76 µM | [13] 27.9 µM | [8] 3.1 µM | [17] 50 µM
inactive: [10] | [18] | [11] | [5] | [14] | [7]

CCSC(=O)N1CCCCCC1
active: [3] 3.97 µM | [4] 0.378 µM
inactive: [2] | [10] | [11] | [12] | [13] | [7] | [8]

COP(=O)(OC)O/C(C)=C/C(=O)N(C)C
inactive: [2] | [10] | [3] | [4] | [11] | [5] | [6] | [14] | [7] | [8]

COC(=O)NS(=O)(=O)c1ccc(N)cc1
inactive: [2] | [10] | [3] | [4] | [11] | [5] | [12] | [6] | [13] | [14] | [8] | [9]

Cc1nc(N(C)C)nc(OC(=O)N(C)C)c1C
active: [4] 5.26 µM | [6] 3.27 µM
inactive: [10] | [18] | [3] | [11] | [5] | [12] | [13] | [8]

From PubChem BioAssay (EPA / NIEHS)
